Structures are written as SMILES. Several values for one entry are separate records, joined by “and”; a condition that tells them apart may be missing. Identical values can stand only once. About 83,000 compounds went through this panel and 20% of them were active in at least one assay; those are over-represented in the sample as a whole.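 Step 1: grow cells in 96-well plates. Step 2: add test compound at a single concentration. Step 3: incubate 48 h. Step 4: record percent growth.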 Activity calls are given as the source filed them. How the source made its calls: active means growth percent below 10; inactive means the rest.

This is an account of results in PubChem BioAssay (NCI).

Among the test systems are SR leukemia; OVCAR-8 ovarian; OVCAR-5 ovarian; OVCAR-4 ovarian; IGROV1 ovarian; OVCAR-3 ovarian; HS 578T breast; NCI/ADR-RES ovarian.
Assay in all cases: NCI-60 one-dose screen, 48 h (100 = growth as untreated, 0 = no growth, -100 = all killed)
The next assay has as its system RPMI-8226 leukemia. As to conditions: 10 µM unless noted.
The next assay has as its system SK-OV-3 ovarian. The conditions noted are these: 10 µM unless noted.

On to `S=c1nn[nH]n1C1CCCCC1`, for which the growth is 101% (inactive) in the assay on SR leukemia (10 µM unless noted); 109% (inactive) in the assay on RPMI-8226 leukemia; 95.4% (inactive) in the assay on OVCAR-8 ovarian (10 µM unless noted); 117% (inactive) in the assay with OVCAR-5 ovarian (10 µM unless noted); 109% (inactive) with OVCAR-4 ovarian (10 µM unless noted); 137% (inactive) with SK-OV-3 ovarian. Also, the growth in the assay with IGROV1 ovarian (10 µM unless noted) was 104% (inactive); in the assay with OVCAR-3 ovarian (10 µM unless noted), 104% (inactive); in the assay on HS 578T breast (10 µM unless noted), 95.7% (inactive); with NCI/ADR-RES ovarian (10 µM unless noted), 112% (inactive).
On to `Cc1cc(-c2ccc(N=Nc3c(C)nn(-c4ccc(S(=O)(=O)O)cc4)c3O)c(C)c2)ccc1N=Nc1ccc(O)c(C(=O)O)c1`, for which the growth in the assay on SR leukemia (10 µM unless noted) is 86% (inactive); in the assay on RPMI-8226 leukemia, 81.7% (inactive); with OVCAR-8 ovarian (10 µM unless noted), 95.7% (inactive); in the assay with OVCAR-5 ovarian (10 µM unless noted) it was 94.4% (inactive); in the assay on OVCAR-4 ovarian (10 µM unless noted), 106% (inactive); with SK-OV-3 ovarian it was 96.9% (inactive). Further, the growth with IGROV1 ovarian (10 µM unless noted) was -9.24% (active); with OVCAR-3 ovarian (10 µM unless noted) it was 106% (inactive); in the assay on HS 578T breast (10 µM unless noted), 91.8% (inactive); with NCI/ADR-RES ovarian (10 µM unless noted), 104% (inactive).
On to `CCOP(C)(=O)/C(Cc1ccc(OC)c(OC)c1)=N\O` (configuration not stated), for which the growth in the assay on SR leukemia (10 µM unless noted) was 105% (inactive); in the assay on RPMI-8226 leukemia it was 99.3% (inactive); in the assay with OVCAR-8 ovarian (10 µM unless noted), 114% (inactive); with OVCAR-5 ovarian (10 µM unless noted), 96.6% (inactive); in the assay on OVCAR-4 ovarian (10 µM unless noted) it was 107% (inactive); in the assay with SK-OV-3 ovarian it was 115% (inactive). In addition, the growth is 104% (inactive) in the assay with IGROV1 ovarian (10 µM unless noted), 111% (inactive) in the assay with OVCAR-3 ovarian (10 µM unless noted), 94.9% (inactive) in the assay with HS 578T breast (10 µM unless noted) and 95.7% (inactive) in the assay on NCI/ADR-RES ovarian (10 µM unless noted).
With `CCOc1ccc(/C=C\C(=O)O)cc1`, the growth is 81.6% (inactive) in the assay with SR leukemia (10 µM unless noted); 113% (inactive) with RPMI-8226 leukemia; 98.7% (inactive) with OVCAR-8 ovarian (10 µM unless noted); 117% (inactive) with OVCAR-5 ovarian (10 µM unless noted); 108% (inactive) in the assay with OVCAR-4 ovarian (10 µM unless noted); 139% (inactive) in the assay with SK-OV-3 ovarian. In addition, the growth in the assay on IGROV1 ovarian (10 µM unless noted) was 101% (inactive); in the assay on OVCAR-3 ovarian (10 µM unless noted), 117% (inactive); in the assay with HS 578T breast (10 µM unless noted) it was 112% (inactive); in the assay on NCI/ADR-RES ovarian (10 µM unless noted), 110% (inactive).
As to `O=c1[nH]c(=S)[nH]n1C(=S)n1[nH]c(=S)[nH]c1=O`, the growth in the assay with SR leukemia (10 µM unless noted) was 99.7% (inactive); in the assay on RPMI-8226 leukemia it was 99% (inactive); in the assay on OVCAR-8 ovarian (10 µM unless noted) it was 101% (inactive); in the assay with OVCAR-5 ovarian (10 µM unless noted) it was 105% (inactive); in the assay on OVCAR-4 ovarian (10 µM unless noted) it was 112% (inactive); in the assay on SK-OV-3 ovarian, 109% (inactive). Moreover, the growth in the assay with IGROV1 ovarian (10 µM unless noted) was 101% (inactive); in the assay with OVCAR-3 ovarian (10 µM unless noted), 110% (inactive); in the assay on HS 578T breast (10 µM unless noted), 98.5% (inactive); in the assay with NCI/ADR-RES ovarian (10 µM unless noted), 95.2% (inactive).
Consider `Clc1ccc(/C=C/c2ccc3ccccc3n2)cc1`, for which the growth was 29% (inactive) and 59.4% (inactive) in the assay on SR leukemia (10 µM unless noted); 5.44% (active) and 63% (inactive) and 86.9% (inactive) in the assay on RPMI-8226 leukemia; 28.9% (inactive) and 86.1% (inactive) and 109% (inactive) in the assay on OVCAR-8 ovarian (10 µM unless noted); 35.6% (inactive) and 92.6% (inactive) and 74.5% (inactive) with OVCAR-5 ovarian (10 µM unless noted); 79% (inactive) and 88.3% (inactive) and 86.5% (inactive) in the assay with OVCAR-4 ovarian (10 µM unless noted); 20.4% (inactive) and 83% (inactive) and 84.6% (inactive) with SK-OV-3 ovarian. Also, the growth in the assay with IGROV1 ovarian (10 µM unless noted) is 52.6% (inactive) and 27.6% (inactive) and 75.1% (inactive); in the assay on OVCAR-3 ovarian (10 µM unless noted), -20.4% (active) and 106% (inactive) and 92.8% (inactive); with HS 578T breast (10 µM unless noted) it was -20% (active) and 168% (inactive) and 96.4% (inactive); in the assay on NCI/ADR-RES ovarian (10 µM unless noted) it was 83.6% (inactive) and 92% (inactive) and 79.4% (inactive).
For `C(#CCN1CCOCC1)CCCN1CCOCC1`, the growth is 124% (inactive) and 109% (inactive) in the assay on SR leukemia (10 µM unless noted); 112% (inactive) in the assay on RPMI-8226 leukemia; 105% (inactive) and 106% (inactive) in the assay on OVCAR-8 ovarian (10 µM unless noted); 102% (inactive) and 82.7% (inactive) in the assay on OVCAR-5 ovarian (10 µM unless noted); 102% (inactive) in the assay with OVCAR-4 ovarian (10 µM unless noted); 104% (inactive) and 106% (inactive) in the assay with SK-OV-3 ovarian. Besides, the growth in the assay with IGROV1 ovarian (10 µM unless noted) is 116% (inactive) and 106% (inactive); with OVCAR-3 ovarian (10 µM unless noted), 116% (inactive) and 111% (inactive); in the assay with HS 578T breast (10 µM unless noted), 112% (inactive) and 114% (inactive); in the assay with NCI/ADR-RES ovarian (10 µM unless noted), 105% (inactive) and 104% (inactive).
Turning to `COC(=O)c1nc(N)nc(C(=O)OC)c1C(=O)c1ccc(F)cc1`, the growth with SR leukemia (10 µM unless noted) is 112% (inactive); with RPMI-8226 leukemia, 112% (inactive); in the assay with OVCAR-8 ovarian (10 µM unless noted), 107% (inactive); with OVCAR-5 ovarian (10 µM unless noted), 114% (inactive); with OVCAR-4 ovarian (10 µM unless noted), 110% (inactive); in the assay on SK-OV-3 ovarian, 108% (inactive). Besides, the growth was 111% (inactive) in the assay with IGROV1 ovarian (10 µM unless noted), 116% (inactive) in the assay on OVCAR-3 ovarian (10 µM unless noted), 102% (inactive) in the assay with HS 578T breast (10 µM unless noted) and 109% (inactive) in the assay on NCI/ADR-RES ovarian (10 µM unless noted).
Regarding `CCCC(=O)OCC(COC(=O)CCC)OC(=O)CCC`, the growth with SR leukemia (10 µM unless noted) was 105% (inactive); with RPMI-8226 leukemia it was 98.1% (inactive); in the assay on OVCAR-8 ovarian (10 µM unless noted), 101% (inactive); in the assay on OVCAR-5 ovarian (10 µM unless noted) it was 102% (inactive); with OVCAR-4 ovarian (10 µM unless noted), 97.6% (inactive); with SK-OV-3 ovarian it was 103% (inactive). For the same compound, the growth with IGROV1 ovarian (10 µM unless noted) is 105% (inactive); in the assay with OVCAR-3 ovarian (10 µM unless noted), 105% (inactive); in the assay with HS 578T breast (10 µM unless noted), 98.6% (inactive); in the assay on NCI/ADR-RES ovarian (10 µM unless noted), 100% (inactive).
Turning to `S=c1nc[nH]c2nc[nH]c12`, the growth in the assay on SR leukemia (10 µM) is 18.1% (inactive); in the assay on SR leukemia (50 µM), 26.6% (inactive); with OVCAR-8 ovarian (10 µM), 26.6% (inactive); in the assay on OVCAR-8 ovarian (50 µM) it was 24% (inactive); in the assay with OVCAR-5 ovarian (10 µM) it was 44.7% (inactive); in the assay on OVCAR-5 ovarian (50 µM), 31.3% (inactive). Moreover, the growth with OVCAR-4 ovarian (10 µM) was 50.2% (inactive); with OVCAR-4 ovarian (50 µM), 30.9% (inactive); in the assay on SK-OV-3 ovarian it was 36.2% (inactive); in the assay with IGROV1 ovarian (10 µM), 70.5% (inactive); in the assay with IGROV1 ovarian (50 µM), 32.3% (inactive); in the assay with OVCAR-3 ovarian (10 µM), 29.6% (inactive). The growth in the assay with OVCAR-3 ovarian (50 µM) is 23.3% (inactive); with HS 578T breast (10 µM), 54.6% (inactive); with HS 578T breast (50 µM), 43.7% (inactive); with NCI/ADR-RES ovarian (10 µM) it was 22.8% (inactive); in the assay on NCI/ADR-RES ovarian (50 µM), 24.9% (inactive).
Turning to `CN1C2C=CC(=O)C1C1C(=O)N(c3ccccc3)C(=O)C12` (configuration not stated), the growth was 67.5% (inactive) in the assay on SR leukemia (10 µM unless noted); 37.5% (inactive) in the assay with RPMI-8226 leukemia; 69.9% (inactive) in the assay with OVCAR-8 ovarian (10 µM unless noted); 102% (inactive) with OVCAR-5 ovarian (10 µM unless noted); 76.4% (inactive) in the assay on OVCAR-4 ovarian (10 µM unless noted); 105% (inactive) in the assay with SK-OV-3 ovarian. The growth is -9.22% (active) in the assay on IGROV1 ovarian (10 µM unless noted), 47.1% (inactive) in the assay with OVCAR-3 ovarian (10 µM unless noted), 77.5% (inactive) in the assay on HS 578T breast (10 µM unless noted) and 92.6% (inactive) with NCI/ADR-RES ovarian (10 µM unless noted).
As for `CCOC(=O)c1ccc(N2C(=O)C(Cl)(c3ccccc3)C2c2ccco2)cc1` (configuration not stated), the growth in the assay with SR leukemia (10 µM unless noted) is 76.1% (inactive); in the assay with RPMI-8226 leukemia, 43% (inactive); with OVCAR-8 ovarian (10 µM unless noted), 90.2% (inactive); with OVCAR-5 ovarian (10 µM unless noted), 98.2% (inactive); in the assay with OVCAR-4 ovarian (10 µM unless noted), 90.4% (inactive); in the assay on SK-OV-3 ovarian it was 104% (inactive). The growth in the assay with IGROV1 ovarian (10 µM unless noted) was 99.1% (inactive); with OVCAR-3 ovarian (10 µM unless noted), 78.8% (inactive); with HS 578T breast (10 µM unless noted) it was 69.6% (inactive); in the assay on NCI/ADR-RES ovarian (10 µM unless noted) it was 91.3% (inactive).
